Compounds without any hit were thinned out: in the full panel of roughly 79,000, 15% have a hit. The source made the active and inactive calls. No stated cut-off is given here; in the data, active means growth inhibition above about 70%; inactive means the rest.
Legend:
[1] = NCI Yeast Anticancer Drug Screen. Data for the rad50 strain (AID 155);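 further: 0% = growth of vehicle-only cultures of the same strain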; conditions: S. cerevisiae rad50 strain growth inhibition; at 50.0 µM; hits give high values
In short: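 Relative growth inhibition (compound vs vehicle) was measured in yeast with a defined repair-gene alteration.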

[2] = NCI Yeast Anticancer Drug Screen. Data for the mec2-1 strain (AID 157); conditions: S. cerevisiae mec2-1 strain, at 50.0 µM, hits give high values
In short: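 Compounds were applied to mec2-1 yeast cells. Their growth was then compared with that of vehicle-treated cultures to give growth inhibition.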

[3] = NCI Yeast Anticancer Drug Screen. Data for the sgs1 mgt1 strain (AID 161);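 further: 0% = growth of cultures given vehicle only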; conditions: S. cerevisiae sgs1 mgt1 strain, at 50.0 µM, hits give high values
In short: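 Compounds are added to genetically altered yeast, and growth is compared with cultures given vehicle alone to give percent inhibition.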

[4] = NCI Yeast Anticancer Drug Screen. Data for the bub3 strain (AID 167); conditions: S. cerevisiae bub3 mutant strain, at 50.0 µM, hits give high values
In short: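 Screening used yeast with an engineered genetic alteration affecting cell cycle control. Compound-exposed cultures were compared with vehicle cultures, and reduced growth was taken as inhibition.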

[5] = NCI Yeast Anticancer Drug Screen. Data for the mlh1 rad18 strain (AID 175); conditions: S. cerevisiae mlh1 rad18 strain growth inhibition; at 50.0 µM; hits give high values
In short: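 A repair-deficient yeast strain is exposed to test compound, and growth is scored relative to vehicle-treated controls.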

Measured: growth inhibition

O=C(Cc1ccccc1)NN1C(=O)C(Cl)C1c1ccc(O)cc1 (stereo not given)
inactive: [1] -27.9% | [2] -16.4% | [3] -11.2% | [4] -29.4% | [5] 3.4%

CN1CC[C@H]([C@@H](O)c2ccccc2)C1=O
inactive: [1] 4.95% | [2] -7% | [3] -3.5% | [4] 0.35% | [5] 5.7%

Cc1cccc(OCCCCCl)c1
inactive: [1] -18% | [2] -9.7% | [3] -8.25% | [4] -20.6% | [5] -9.3%

CCOc1cccc(/C=N/N=C2\C(=O)Nc3c(Cl)cc(Cl)cc32)c1O
active: [5] 83.2%
inactive: [1] 22.2% | [2] 15.6% | [3] 39.9% | [4] 34.1%

CCCCS(=O)CC(CO)NC(=O)/C=C/c1c(C)[nH]c(=O)[nH]c1=O (stereo not given)
inactive: [1] 12.9% | [2] 22.8% | [3] 12.8% | [4] -3.25% | [5] 33.9%

CCC(=O)C(CC)c1ccc(OC)cc1OC (stereo not given)
inactive: [1] -1.75% | [2] -31.4% | [3] -6.15% | [4] 7.3% | [5] 15.6%

C=CCNC(=S)/N=C\C(C(=O)OCC)=C(/O)C(=O)OCC
inactive: [1] -18.6% | [2] -18.4% | [3] -16.6% | [4] -8.85% | [5] -29.8%

O=S(=O)(Cc1c(Cl)c(Cl)c(Cl)c(Cl)c1Cl)c1ccc(Cl)cc1
inactive: [1] 1.2% | [2] -0.6% | [3] -1.25% | [4] 2.4% | [5] -2.4%

CC1=CC2C3C(=O)OC(=O)C3C1C(Cc1ccccc1)N2C (stereo not given)
inactive: [1] 14.5% | [2] -1.85% | [3] 10.6% | [4] -6.55% | [5] 21.5%

N#CC(O)CCOCc1ccccc1 (stereo not given)
inactive: [1] 9% | [2] -10.1% | [3] -5.45% | [4] -5% | [5] -14.2%

O=S1(=O)OCCOS(=O)(=O)C1F
inactive: [1] -69% | [2] -4.65% | [3] -22.4% | [4] -5.35% | [5] -16.1%

O=C(O)C(=Cc1ccc(-c2ccc([N+](=O)[O-])cc2)o1)C(=O)O
inactive: [1] 6.95% | [2] 0.7% | [3] -12.8% | [4] 15.8% | [5] 12.4%

CCN(CC)CCCNc1ncc(C)c2[nH]c3ccncc3c12
inactive: [1] 2.9% | [2] 22.6% | [3] 0.4% | [4] -0.25% | [5] 12.1%

Nc1ccc(S(=O)(=O)O)cc1Cl
inactive: [1] -12.5% | [2] -12% | [3] -5.25% | [4] -10.4% | [5] -3.5%

CCCCOC1NC(=O)Oc2ccccc21 (stereo not given)
inactive: [1] -9.35% | [2] 4% | [3] -3.15% | [4] -4.95% | [5] 15.1%

O=c1cc[nH]c2ccc(Cl)cc12
inactive: [1] -10.2% | [2] 5.3% | [3] -4.4% | [4] -7.1% | [5] -1.45%

O=C(O)CNC(=O)C(=O)c1c[nH]c2ccc([N+](=O)[O-])cc12
inactive: [1] -6.5% | [2] -27.8% | [3] 1.05% | [4] -2.1% | [5] 0.2%

CCNc1nc(C)nc2c1cnn2-c1ccccc1
inactive: [1] -16.1% | [2] -12.6% | [3] -6.75% | [4] -4.8% | [5] -9.75%

NC(=NCc1ccncc1)N/N=C\c1ccnc2ccccc12
inactive: [1] 4.15% | [2] 10.9% | [3] 7.75% | [4] -9.5% | [5] 7.75%

CC(C)(C)c1ccc(Sc2cccc3c2C(=O)c2c(Cl)cccc2C3=O)cc1
inactive: [1] -11.3% | [2] -4.1% | [3] -27.1% | [4] 0.55% | [5] -0.85%

Cc1ccnc(N=C/C=C2/C=CC=CN2O)c1
inactive: [1] 0.25% | [2] -9.35% | [3] 1.75% | [4] -8.45% | [5] -11.8%

COC(=O)CCc1onc(Br)c1CCl
inactive: [1] 17.8% | [2] 9.05% | [3] -7.55% | [4] 9.95% | [5] 9.5%

Cc1ccc2ccc(C)nc2c1
inactive: [1] 15.8% | [2] -23.7% | [3] -5.85% | [4] 18.2% | [5] -22.9%
